Assay results: the supplement of paper PMC13380429
Values without a mark were called inactive.

System: Vero E6 infected with SARS-CoV-2
Assay: inhibition of SARS-CoV-2 cytopathic effect; higher = more antiviral protection, active = above 15
Settings: 48 h

In the case of `COc1ccc(CN2C(=O)C(=O)c3cc(OC(F)(F)F)ccc32)cc1`, the “inhibition of SARS-CoV-2 cytopathic effect” value (shortened to “inhibition”) (1 nM) is reported as -0.15%, the “inhibition” value (8.33 nM) is reported as 1.14% and the “inhibition” value (100 nM) is reported as 1.79%. The “inhibition” value (833.33 nM) was 1.75% and the “inhibition” value (10000 nM) was 6.79%.

In the case of `COc1ccc2cc(OCC3(C(=O)O)CN(C(=O)c4ccc(F)cc4)C3)ccc2c1`, the “inhibition” value (1 nM) is reported as 2.48%, the “inhibition” value (8.33 nM) is reported as 0% and the “inhibition” value (100 nM) is reported as 1.35%. The “inhibition” value (833.33 nM) was 2.44% and the “inhibition” value (10000 nM) was 1.77%.

For `C[N+](C)(C)CC#CCN1CCCC1=O` [oxotremorine-M], the “inhibition” value (1 nM) was -3.6%, the “inhibition” value (8.33 nM) was -0.15% and the “inhibition” value (100 nM) was 2.23%. For the same compound, the “inhibition” value (833.33 nM) was -2.21% and the “inhibition” value (10000 nM) was 0.38%.

With `C#CCN(C)Cc1ccccc1` [pargyline] the “inhibition” value (1 nM) was 0%, the “inhibition” value (8.33 nM) was 0.65% and the “inhibition” value (100 nM) was -1.02%. The “inhibition” value (833.33 nM) was -1.01% and the “inhibition” value (10000 nM) was 2.9%.

`Cc1ccccc1N(C)C(=O)c1ccc([S+]([O-])c2nccs2)c([N+](=O)[O-])c1` (stereo not given) was tested, and the “inhibition” value (1 nM) was -0.08%, the “inhibition” value (8.33 nM) was -0.71% and the “inhibition” value (100 nM) was 1.56%. For the same compound, the “inhibition” value (833.33 nM) was 16.5% (active) and the “inhibition” value (10000 nM) was 12.2%.

With `CS[C@H]1SC[C@H]2C(=O)N(C)[C@@H](C(C)C)C(=O)OC[C@@H](NC(=O)c3cnc4ccccc4n3)C(=O)N[C@@H](C)C(=O)N(C)[C@@H]1C(=O)N(C)[C@@H](C(C)C)C(=O)OC[C@@H](NC(=O)c1cnc3ccccc3n1)C(=O)N[C@@H](C)C(=O)N2C` [echinomycin] the “inhibition” value (1 nM) was 2%, the “inhibition” value (8.33 nM) was -4.69% and the “inhibition” value (100 nM) was -19.9%. For the same compound, the “inhibition” value (833.33 nM) was -17.1% and the “inhibition” value (10000 nM) was -27%.

With `CC(=O)O[C@@H]1CC[C@@]2(C)[C@@H](CC[C@]3(C)[C@@H]2C(=O)C=C2[C@@H]4[C@@H](C)[C@H](C)CC[C@]4(C)CC[C@]23C)[C@@]1(C)C(=O)O` [acetyl-11-keto-beta-boswellic-acid] the “inhibition” value (1 nM) was -1.38%, the “inhibition” value (8.33 nM) was -3.19% and the “inhibition” value (100 nM) was -1.26%. For the same compound, the “inhibition” value (833.33 nM) was -0.71% and the “inhibition” value (10000 nM) was -0.995%.

In the case of `CCCCCCCCc1ccc(CCC(N)(CO)CO)cc1` [fingolimod], the “inhibition” value (1 nM) is reported as 0%, the “inhibition” value (8.33 nM) is reported as 2.1% and the “inhibition” value (100 nM) is reported as -0.53%. The “inhibition” value (833.33 nM) was -4% and the “inhibition” value (10000 nM) was 15.2% (active).

`NC(=O)CN1CC[C@@H](NC(=O)[C@@H]2CCCN2)C1=O` was tested, and the “inhibition” value (1 nM) was 1.05%, the “inhibition” value (8.33 nM) was -1.41% and the “inhibition” value (100 nM) was 0.01%. For the same compound, the “inhibition” value (833.33 nM) was 0.9% and the “inhibition” value (10000 nM) was 0.65%.

In the case of `NS(=O)(=O)c1cc2c(cc1Cl)NC(CC1CCCC1)NS2(=O)=O` (stereo not given) [cyclopenthiazide], the “inhibition” value (1 nM) is reported as 1.26%, the “inhibition” value (8.33 nM) is reported as 2.37% and the “inhibition” value (100 nM) is reported as -0.67%. The “inhibition” value (833.33 nM) was -2.85% and the “inhibition” value (10000 nM) was -0.14%.

For `CC(C)=CCC/C(C)=C/CNCCNC1C2CC3CC(C2)CC1C3` (stereo not given), the “inhibition” value (1 nM) was 0.6%, the “inhibition” value (8.33 nM) was 0.09% and the “inhibition” value (100 nM) was 1.62%. For the same compound, the “inhibition” value (833.33 nM) was 1.05% and the “inhibition” value (10000 nM) was 0.17%.

With `COc1cc(O)c2c(c1)C(=O)c1cc(C)cc(O)c1C2=O` [rheochrysidin] the “inhibition” value (1 nM) was 1.91%, the “inhibition” value (8.33 nM) was 1.62% and the “inhibition” value (100 nM) was 1.33%. The “inhibition” value (833.33 nM) was -0.52% and the “inhibition” value (10000 nM) was -0.59%.

For `CC(C(=O)O)c1ccc(N2Cc3ccccc3C2=O)cc1` (stereo not given) [indoprofen], the “inhibition” value (1 nM) was 0.91%, the “inhibition” value (8.33 nM) was 0.93% and the “inhibition” value (100 nM) was 0.86%. The “inhibition” value (833.33 nM) was 1.21% and the “inhibition” value (10000 nM) was 0.49%.

With `O=C(O)c1cc(O)c2c(Cl)cc(Cl)cc2n1` [5,7-dichlorokynurenic-acid] the “inhibition” value (1 nM) was 1.65%, the “inhibition” value (8.33 nM) was -2.54% and the “inhibition” value (100 nM) was -2.79%. The “inhibition” value (833.33 nM) was 0.55% and the “inhibition” value (10000 nM) was -0.44%.

For `Nc1nc(CC(=O)Nc2ccc(CCNC[C@H](O)c3ccccc3)cc2)cs1` [mirabegron], the “inhibition” value (1 nM) was -0.75%, the “inhibition” value (8.33 nM) was -0.61% and the “inhibition” value (100 nM) was 1.85%. The “inhibition” value (833.33 nM) was -1.35% and the “inhibition” value (10000 nM) was -3.3%.

For `COc1cc(OC)c2c(=O)[nH]c(-c3cc(C)c(OCCO)c(C)c3)nc2c1` [apabetalone], the “inhibition” value (1 nM) was -0.27%, the “inhibition” value (8.33 nM) was 0.93% and the “inhibition” value (100 nM) was 2.32%. The “inhibition” value (833.33 nM) was -1.57% and the “inhibition” value (10000 nM) was -0.84%.

In the case of `CCC/N=C1\S/C(=C\c2ccc(OC[C@H](O)CO)c(Cl)c2)C(=O)N1c1ccccc1C` [ponesimod], the “inhibition” value (1 nM) is reported as -1.82%, the “inhibition” value (8.33 nM) is reported as -0.6% and the “inhibition” value (100 nM) is reported as -2.77%. The “inhibition” value (833.33 nM) was -2.51% and the “inhibition” value (10000 nM) was -0.58%.

With `O=C1C(=O)N(Cc2ccc(Cl)c(Cl)c2)c2ccccc21` [apoptosis-activator-II] the “inhibition” value (1 nM) was 1.74%, the “inhibition” value (8.33 nM) was -0.59% and the “inhibition” value (100 nM) was -1.07%. For the same compound, the “inhibition” value (833.33 nM) was -3.55% and the “inhibition” value (10000 nM) was -3.11%.

`Cc1nc2c(O)cccc2c(=O)[nH]1` was tested, and the “inhibition” value (1 nM) was 2.07%, the “inhibition” value (8.33 nM) was 2.96% and the “inhibition” value (100 nM) was -2.15%. The “inhibition” value (833.33 nM) was 3.67% and the “inhibition” value (10000 nM) was 4.88%.

For `O=P(O)(O)C(O)(Cn1ccnc1)P(=O)(O)O` [zoledronic-acid], the “inhibition” value (1 nM) was -0.24%, the “inhibition” value (8.33 nM) was 2.18% and the “inhibition” value (100 nM) was 1.88%. For the same compound, the “inhibition” value (833.33 nM) was 0.51% and the “inhibition” value (10000 nM) was -0.12%.

With `CCCCNc1cc(C(=O)O)cc(S(N)(=O)=O)c1Oc1ccccc1` [bumetanide] the “inhibition” value (1 nM) was 0.26%, the “inhibition” value (8.33 nM) was 2.83% and the “inhibition” value (100 nM) was 0.69%. The “inhibition” value (833.33 nM) was 1.71% and the “inhibition” value (10000 nM) was 1.07%.

With `OCc1ccccc1O` [salicyl-alcohol] the “inhibition” value (1 nM) was -0.86%, the “inhibition” value (8.33 nM) was -1.41% and the “inhibition” value (100 nM) was 0.06%. For the same compound, the “inhibition” value (833.33 nM) was 4.76% and the “inhibition” value (10000 nM) was 0.29%.

In the case of `CN(C)CCCC1(c2ccc(F)cc2)OCc2cc(C#N)ccc21` (stereo not given) [citalopram], the “inhibition” value (1 nM) is reported as -0.29%, the “inhibition” value (8.33 nM) is reported as 2.58% and the “inhibition” value (100 nM) is reported as 1.49%. For the same compound, the “inhibition” value (833.33 nM) was -0.995% and the “inhibition” value (10000 nM) was -4.99%.

In the case of `O=C1c2ccc(Nc3ccc(F)cc3F)cc2CCc2ccc(OC[C@H](O)CO)cc21` [skepinone-L], the “inhibition” value (1 nM) is reported as -0.76%, the “inhibition” value (8.33 nM) is reported as -3.41% and the “inhibition” value (100 nM) is reported as -5.13%. For the same compound, the “inhibition” value (833.33 nM) was -8.06% and the “inhibition” value (10000 nM) was -9.5%.

In the case of `CCCCN(Cc1ccc(C(=O)NO)cc1)C(=O)Nc1ccccc1` [nexturastat-A], the “inhibition” value (1 nM) is reported as 0.96%, the “inhibition” value (8.33 nM) is reported as 0.67% and the “inhibition” value (100 nM) is reported as -0.8%. The “inhibition” value (833.33 nM) was -3.85% and the “inhibition” value (10000 nM) was -13.9%.

For `O=C1NC(=S)NC(=O)C1C(=O)Nc1ccccc1` [merbarone], the “inhibition” value (1 nM) was -0.86%, the “inhibition” value (8.33 nM) was -1.86% and the “inhibition” value (100 nM) was -0.15%. The “inhibition” value (833.33 nM) was -0.03% and the “inhibition” value (10000 nM) was 1.95%.

With `O=c1cc(-c2ccccc2)oc2cc(O)cc(O)c12` [chrysin] the “inhibition” value (1 nM) was -1.5%, the “inhibition” value (8.33 nM) was 0.24% and the “inhibition” value (100 nM) was -1.23%. The “inhibition” value (833.33 nM) was -7.18% and the “inhibition” value (10000 nM) was -3.61%.

With `CC(=O)c1ccc(NS(C)(=O)=O)c(Oc2ccc(F)cc2F)c1` the “inhibition” value (1 nM) was 4.46%, the “inhibition” value (8.33 nM) was 0.47% and the “inhibition” value (100 nM) was 0.56%. The “inhibition” value (833.33 nM) was 1.88% and the “inhibition” value (10000 nM) was 2.13%.

`CSCC[C@H](NC(=O)[C@H](Cc1ccccc1)NC(=O)CNC(=O)CNC(=O)[C@@H](N)Cc1ccc(O)cc1)C(=O)O` [metenkephalin] was tested, and the “inhibition” value (1 nM) was 0.74%, the “inhibition” value (8.33 nM) was -1.23% and the “inhibition” value (100 nM) was 1.24%. The “inhibition” value (833.33 nM) was -4.78% and the “inhibition” value (10000 nM) was -5.57%.

In the case of `N#Cc1ccc(-c2csc(NN=C3CCCC3)n2)cc1` [remodelin], the “inhibition” value (1 nM) is reported as 0.9%, the “inhibition” value (8.33 nM) is reported as 1% and the “inhibition” value (100 nM) is reported as 1.18%. For the same compound, the “inhibition” value (833.33 nM) was 0.48% and the “inhibition” value (10000 nM) was 0.34%.

For `CC(=O)c1ccc2c(c1)N(CCCN1CCC(CCO)CC1)c1ccccc1S2` [piperacetazine], the “inhibition” value (1 nM) was 4.15%, the “inhibition” value (8.33 nM) was 4.04% and the “inhibition” value (100 nM) was 1.55%. For the same compound, the “inhibition” value (833.33 nM) was 0.28% and the “inhibition” value (10000 nM) was 3.14%.

For `N[C@@H](Cc1c[nH]c2ccc(O)cc12)C(=O)O` [5-hydroxytryptophan], the “inhibition” value (1 nM) was -0.86%, the “inhibition” value (8.33 nM) was 0.52% and the “inhibition” value (100 nM) was 1.04%. For the same compound, the “inhibition” value (833.33 nM) was 2.16% and the “inhibition” value (10000 nM) was 2.55%.

With `NS(=O)(=O)Nc1ncnc(OCCOc2ncc(Br)cn2)c1-c1ccc(Br)cc1` the “inhibition” value (1 nM) was -1.74%, the “inhibition” value (8.33 nM) was -0.97% and the “inhibition” value (100 nM) was -0.65%. For the same compound, the “inhibition” value (833.33 nM) was -3.11% and the “inhibition” value (10000 nM) was -3.32%.

In the case of `COc1ccc(/C=C/C(=O)/C=C(O)/C=C/c2ccc(OC)c(OC)c2)cc1OC`, the “inhibition” value (1 nM) is reported as 1.2%, the “inhibition” value (8.33 nM) is reported as -0.13% and the “inhibition” value (100 nM) is reported as 3.36%. The “inhibition” value (833.33 nM) was 5.15% and the “inhibition” value (10000 nM) was 19.7% (active).

For `O=c1[nH]nc2c3c(cccc13)N=C(CN1Cc3ccccc3C1)N2`, the “inhibition” value (1 nM) was 0.7%, the “inhibition” value (8.33 nM) was -0.79% and the “inhibition” value (100 nM) was 0.78%. The “inhibition” value (833.33 nM) was 0.24% and the “inhibition” value (10000 nM) was 1.13%.

For `Cn1c(N2CCCCS2(=O)=O)nc(C(=O)NCc2ccc(F)cc2)c(O)c1=O`, the “inhibition” value (1 nM) was -0.4%, the “inhibition” value (8.33 nM) was -1.76% and the “inhibition” value (100 nM) was -4.2%. The “inhibition” value (833.33 nM) was -0.06% and the “inhibition” value (10000 nM) was -1.72%.
